# From PubChem
# The entries come from a sample that favours hits as a whole.
# Tgondii IFNg: T. gondii growth inhibition with IFN-gamma, primary screen, cell-based; Toxoplasma gondii growth in IFN-gamma-treated host cells; active compounds read low; activity change, negative = inhibition, % (no concentration beside the values); 69,000 compounds, 3.8% hits; AID 1259416, 2018; in the data active = activity change below about -70%, passing the limit was not always enough;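 also: host cells are HeLa cells infected with Toxoplasma gondii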
# * = called active by the depositor; ! = a repeat was not active.
SMILES,Tgondii IFNg
COc1ccccc1NS(=O)(=O)c1cc2c3c(c1)CCC(=O)N3CCC2,6.9
COc1ccc(C)cc1NC(=O)N1CCc2nc(-c3ccc(C)cc3)sc2C1,-13.0
COc1ccc(C)cc1NC(=O)Cn1c(=O)cc(-c2nc(C3CC3)no2)c2ccccc21,-87.4*
CN(C)CC1(O)CCCN(C(=O)c2cnc3ccccn3c2=O)C1 (stereo not given),4.8
COC(=O)c1sccc1NC(=O)c1nc(-c2ccc(C)cc2)n2c1CCCCC2,-97.0*
Cc1nccn1CC1CCN(c2ncnc3c2CCNC3)CC1,4.2
CC(C)c1nc(N2CCC(NC(=O)c3ccc4c(c3)OCO4)CC2)ncc1-c1ccncc1,22.1
C=CCN1CCN(C(=O)c2cccc(C)n2)Cc2cccnc21,-0.7
CCn1c(-c2ccc(O)c(OC)c2)n[nH]c1=O,-9.2
O=C(CN1C(=O)CCc2cc(Br)ccc21)NC1CCCCCCC1,-4.9
O=C(NCCc1csc(-c2ccc(Cl)cc2)n1)c1cccs1,-79.2*
Cc1noc(-c2cc(=O)n(CC(=O)Nc3cc(Cl)ccc3C)c3ccccc23)n1,24.2
CC(=O)N1CCC2(CC1)OC(=O)C(C)=C2C(=O)NCCCN1C(C)CCCC1C (stereo not given),25.0
O=C(CC1COCCN1)NCc1nncn1CCc1ccccc1 (stereo not given),27.4
O=S(=O)(CCn1cc(CCc2ccccc2)nn1)N1CCCC1,8.4
CC1CCN(c2ncnc3c2cnn3CC(=O)Nc2ccc(F)c(Cl)c2)CC1,-85.7*
COc1ccc(NC(=O)C2=C(C)C(=O)OC23CCN(S(C)(=O)=O)CC3)c(OC)c1,40.0
COC1C2CCC1N(C(=O)c1cn(C)c3ccccc13)CCO2 (stereo not given),2.7
COc1ccc(-c2coc3cc(O)cc(O)c3c2=O)cc1,173.4
CC(C)C(=O)c1nc2c(s1)CCCN2Cc1ccccc1,29.9
Cc1cc(C)cc(NC(=O)CSc2nnnn2-c2ccc3c(c2)OCO3)c1,-12.8
O=C(c1ccn[nH]1)N1CCCC2(CC(Oc3cccnc3)CO2)C1 (stereo not given),-94.9*
COCCNC(=O)c1nc(Nc2cccc(C)c2)c2ccccc2n1,-32.6
N#Cc1cc2c(c3c1CCc1ccccc1-3)-c1ccccc1CC2,-80.0*
CCOc1ccc(CCNC(=O)c2nc(N3CCCC3)c3ccccc3n2)cc1OCC,-62.7
SMILES,Tgondii IFNg
COC(=O)c1ccc(NC(=O)COc2nc(C)nc3ccccc23)cc1,7.5
c1csc(-c2nc(N3CCCCC3)ncc2-c2ccncc2)c1,-97.8*
O=C(NCc1cccnc1)c1ccccc1NS(=O)(=O)c1cccs1,27.9
Clc1ccc(CCC(Cn2ccnc2)Sc2c(Cl)cccc2Cl)cc1 (stereo not given),-85.8*
Cc1nc(-c2ccccc2)c(C(=O)N(C)C(C)c2ccon2)s1 (stereo not given),29.7
COc1ccc(Cc2nnc(SCc3ccc(Cl)cc3)o2)cc1OC,7.3
COc1cccc(NC(=O)Nc2ccc3c(c2)C(=O)N(C)C[C@@H](OC)[C@@H](C)CN[C@H](C)CO3)c1,-26.4
C[C@H](CO)N1C[C@H](C)[C@@H](CN(C)Cc2ccc(Cl)c(Cl)c2)OCCCC[C@H](C)Oc2ccc(NS(=O)(=O)c3cccs3)cc2C1=O,-173.0*
Cc1ccc(C(=O)Nc2ccc3c(c2)CCC(=O)N3)s1,-11.2
C[C@@H]1CCCCO[C@H](CN(C)Cc2ccc(Cl)c(Cl)c2)[C@@H](C)CN([C@H](C)CO)C(=O)c2cc(NS(=O)(=O)c3cccs3)ccc2O1,105.9
Cc1ccc(NC(=O)c2c(O)c3cccnc3n(-c3ccc(F)cc3)c2=O)cc1F,88.9
C[C@@H]1CCCCO[C@H](CN(C)C(=O)c2ccncc2)[C@@H](C)CN([C@H](C)CO)C(=O)c2cc(NS(=O)(=O)c3cccs3)ccc2O1,76.1
CCC(=O)Nc1ccc2c(c1)CCC(=O)N2CC(C)C,12.6
CCOc1ccc(C(=O)NCCc2csc(-c3ccc(OC)cc3)n2)cc1,37.7
Cc1noc(C)c1NC(=O)Nc1ccc2c(c1)C(=O)N([C@H](C)CO)C[C@@H](C)[C@@H](CN(C)S(=O)(=O)c1cccs1)OCCCC[C@H](C)O2,-42.2
O=C(NCC1CC1)C1CN(C(=O)c2cccs2)CC12CCOCC2 (stereo not given),-2.1
COc1ccc(C(=O)N2CCC3(CC2)Nc2ccc(Cl)cc2-n2cccc23)cc1,20.9
CC(C)n1c(/C=C/[C@@H](O)C[C@@H](O)CC(=O)O)c(-c2ccc(F)cc2)c2ccccc21,-77.8*!
Cc1nn(C(C)C)c(C)c1CN1CCN(c2ncc(F)cn2)CC1,-1.6
c1ccc2c(c1)CCCc1cc(NCCN3CCOCC3)nnc1-2,16.6
CCOC(=O)C1CCN(C(=O)c2ccc(-c3csc(C4CC4)n3)cc2)CC1,159.7
O=C(c1cc2cccnc2n(Cc2ccc(F)cc2)c1=O)N1CCCCCC1,-12.0
Cc1ccc(NC(=O)Nc2ccc(C#N)cc2)cc1Cl,-70.6*
Cc1cc(C(=O)NCc2noc(C)n2)c2cnn(C(C)C)c2n1,-3.2
Cc1nc2ncccn2c1C(=O)N1CCCC(C(=O)c2ccc3c4c(cccc24)CC3)C1 (stereo not given),-0.8
SMILES,Tgondii IFNg
COC1COC2(CCN(C(=O)Cc3ccccn3)CC2)C1 (stereo not given),-98.1*
O=C(CC1CC2(CCN(C(=O)c3ccco3)CC2)c2ccccc21)NCC1CC1 (stereo not given),-1.2
COc1ccc(-n2c(=O)c(C(=O)Nc3ccc(F)c(C)c3)c(O)c3cccnc32)cc1,-47.1
Cn1c(=O)c2c(ncn2CCC(=O)NCc2cccc(N3CCCCC3)c2)n(C)c1=O,0.2
Cc1cccc(Nc2nc(C(=O)NC3CCCC3)nc3ccccc23)c1,-64.8
N#Cc1ccccc1-c1ccccc1C#N,59.8
COc1ccc(C(=O)NCCc2csc(-c3ccc(Cl)cc3)n2)cc1OC,15.5
O=c1c(-c2cc(O)c(O)c(O)c2)coc2cc(O)c(O)c(O)c12,19.3
OCCNc1ncnc2ccc(-c3cccc4[nH]ccc34)cc12,-57.2
CC(=O)N1CC[C@H]2CN(Cc3ccccc3)S(=O)(=O)[C@@H]2CC1,0.6
CCOC(CN1CCN(CC(C)C(=O)c2ccccc2)CC1)c1ccccc1 (stereo not given),-9.5
CCS(=O)(=O)c1cccc(-c2cc(C(=O)NC3CCN(C)CC3)c(C)c3[nH]c4ncc(C)cc4c23)c1,-80.2*
COc1cc(OC)cc(C(=O)N2CCC3(CC2)Nc2ccc(Cl)cc2-n2cccc23)c1,-9.2
NC(=O)C1CCN(C(=O)c2cc(-c3ccn(CC4CC4)n3)n3ccccc23)CC1,14.6
C[C@H](CO)N1C[C@H](C)[C@H](CN(C)S(=O)(=O)c2cn(C)cn2)Oc2cc(C#Cc3cccc(F)c3)ccc2S1(=O)=O,-93.3*
CN1Cc2ccccc2CC2(CCN(C(=O)c3ccc[nH]3)CC2)C1=O,-8.9
CCc1cnc(N2CCC3(CC2)OC(C(=O)NCC(C)C)Cn2ccnc23)nc1 (stereo not given),-102.9*
OC(COCc1ccccc1)CN1CCNCC1 (stereo not given),-10.5
CN1C(=O)CCC12CCC(NC(=O)c1cscn1)CC2 (stereo not given),-13.9
CC(C)c1ccc(CN2C[C@@H]3OCCN(C(C)C)[C@H]3C2)cc1,-0.1
O=C(N=c1sc2ccccc2n1-c1ccccc1)c1ccccc1,-38.4
CCCCCC(=O)Nc1ccc2c(c1)Cc1ccccc1-2,70.6
COc1ccc(C2(C(=O)N3CCCC(O)(CN(C)C)C3)CCCC2)cc1 (stereo not given),-10.9
Cc1nc2ncccn2c1C(=O)N1CCCC2(C1)C(=O)Nc1ccccc12 (stereo not given),-82.0*
